Activity calls are given as the source filed them. Calls come from the whole dose curve.
Biological target: Acetylcholinesterase (Homo sapiens) (UniProt P22303)
Assay: Acetylcholinesterase (AChE) small molecule antagonists: enzyme-based qHTS assay with human liver microsomes (AID 1347399); note: nearly all actives have a fitted effect of over 60% in size
Conditions: Potency: qHTS inhibition; outcome: qHTS inhibition; series mostly up to 115 µM; activity change, negative = inhibition: at the top concentration
How it was run: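 Recombinant human AChE (50 mU/mL in the enzyme mix) and human liver microsomes (0.25 mg/mL final) were preincubated with compound and NADPH (0.25 mg/mL final) for 30 min at 37 C. Acetylthiocholine/DTNB was then added; thiocholine was read colorimetrically after 10 min at room temperature.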
% is set by controls: 0 for no effect and ±100 for the full control effect.

Acetylcholinesterase (Homo sapiens), sequence (P22303 whole entry, looked up): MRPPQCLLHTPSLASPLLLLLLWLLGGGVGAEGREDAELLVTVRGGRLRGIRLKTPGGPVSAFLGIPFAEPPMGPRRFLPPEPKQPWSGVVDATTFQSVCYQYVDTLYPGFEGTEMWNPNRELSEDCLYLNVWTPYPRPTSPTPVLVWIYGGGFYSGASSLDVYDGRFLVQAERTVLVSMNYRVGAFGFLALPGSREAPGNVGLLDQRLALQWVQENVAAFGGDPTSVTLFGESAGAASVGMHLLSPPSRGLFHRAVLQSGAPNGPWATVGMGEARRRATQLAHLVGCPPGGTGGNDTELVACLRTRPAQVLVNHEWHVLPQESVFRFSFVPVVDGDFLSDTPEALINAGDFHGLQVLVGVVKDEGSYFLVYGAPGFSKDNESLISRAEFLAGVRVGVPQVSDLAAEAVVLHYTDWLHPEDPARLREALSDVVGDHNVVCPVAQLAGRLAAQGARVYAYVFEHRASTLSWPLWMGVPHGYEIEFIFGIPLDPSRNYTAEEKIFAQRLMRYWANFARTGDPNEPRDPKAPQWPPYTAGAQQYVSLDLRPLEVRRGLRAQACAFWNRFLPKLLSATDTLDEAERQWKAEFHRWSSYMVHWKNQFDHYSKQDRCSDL

| Structure (SMILES) | activity change, negative = inhibition | Potency |
| --- | --- | --- |
| COC(=O)c1cc(Cl)ccc1NS(=O)(=O)C(F)(F)F | 0.437% [at 53 µM] (inactive) |  |
| CC(C)=CCC[C@](C)(O)[C@@H]1CC=C(C)CC1 | -0.764% (inactive) |  |
| COc1ccccc1N1CCN(CCCCNC(=O)c2ccc(-c3ccc(C(C)=O)cc3)cc2)CC1 | -0.756% [at 53 µM] (inactive) |  |
| C=CCNCC=C |  | inactive |
| CCCC(=O)Nc1ccc(O)c(C(C)=O)c1 | 1.18% [at 53 µM] (inactive) |  |
| CN(C)CCCN(C)C | 0.146% [at 10.5 µM] (inactive) |  |
| O=C1c2ccccc2C(=O)C1c1nc2ccccc2c(Br)c1O | 0.291% (inactive) |  |
| O=C1CCCCCCCCCCCCCC1 | -1.88% (inactive) |  |
| Cc1ccc(S(=O)(=O)NCl)cc1 |  | inactive |
| CCCCCCCCCCCCCCCCCCOCCO | 0.112% [at 23.6 µM] (inactive) |  |
| C[C@]12CCC(=O)C=C1CC[C@@H]1[C@@H]2[C@@H](O)C[C@@]2(C)[C@H]1CC[C@]2(O)C(=O)COC(=O)CCC(=O)O | -3.68% [at 53 µM] (inactive) |  |
| CNC1(C)C2CCC(C2)C1(C)C (stereo not given) | -0.147% [at 53 µM] (inactive) |  |
| C[Si]1(C)O[Si](C)(C)O[Si](C)(C)O[Si](C)(C)O[Si](C)(C)O1 | -0.979% (inactive) |  |
| O=C(O)CNC(=O)c1ccccc1 | -2.19% [at 53 µM] (inactive) |  |
| O=C(O)C(=O)O |  | inactive |
| Cc1ncc(COP(=O)(O)O)c(C=O)c1O | 2.18% [at 53 µM] (inactive) |  |
| CCOc1c(N2CCOCC2)cnn(C)c1=O | -0.167% [at 53 µM] (inactive) |  |
| CC(=O)CCC(=O)O |  | inactive |
| C[C@H]1COc2c(C3(N)CC3)c(F)cc3c(=O)c(C(=O)O)cn1c23 | 1.57% [at 53 µM] (inactive) |  |
| CC1=CC[C@@H]2C[C@H]1C2(C)C | -3.81% [at 23.6 µM] (inactive) |  |

| Structure (SMILES) | activity change, negative = inhibition | Potency |
| --- | --- | --- |
| Nc1cc([N+](=O)[O-])ccc1Cl | 2.02% (inactive) |  |
| CN1CCC(OC(c2ccccc2)c2ccccc2)CC1 | -2.6% [at 53 µM] (inactive) |  |
| CC(=O)OC[C@H]1O[C@@H](OC(C)=O)[C@H](OC(C)=O)[C@@H]1OC(C)=O | 0.293% [at 53 µM] (inactive) |  |
| CCO[Si](CC(C)C)(OCC)OCC | -1.38% (inactive) |  |
| CCCNC(C)(C)COC(=O)c1ccccc1 | 2.98% [at 53 µM] (inactive) |  |
| Cc1nnc(C(=O)NC(C)(C)c2nc(C(=O)NCc3ccc(F)cc3)c(O)c(=O)n2C)o1 | 2.69% [at 53 µM] (inactive) |  |
| Cc1ccc(NC=O)c(C)c1 | -0.0023% (inactive) |  |
| Nc1nc(F)nc2c1ncn2[C@@H]1O[C@H](CO)[C@@H](O)[C@@H]1O | -0.964% [at 53 µM] (inactive) |  |
| Cc1cccc(C(=O)O)c1O | 0.138% [at 53 µM] (inactive) |  |
| CCCCCCOCCO |  | inactive |
| O=C(O)CN(CC(=O)O)CC(=O)O |  | inactive |
| CC1=C(C(=O)O)N2C(=O)[C@@H](NC(=O)[C@H](N)C3=CCC=CC3)[C@H]2SC1 | 2.86% [at 53 µM] (inactive) |  |
| Nc1ccc(N)c2c1C(=O)c1ccccc1C2=O | -0.583% (inactive) |  |
| Cc1cc(O)c(Cl)cc1C | 1.36% (inactive) |  |
| COCC(=O)Nc1c(I)c(C(=O)NCC(O)CO)c(I)c(C(=O)N(C)CC(O)CO)c1I (stereo not given) | -0.0869% [at 53 µM] (inactive) |  |
| CCCCCC[C@@H](O)C/C=C\CCCCCCCC(=O)OC | -0.171% (inactive) |  |
| CC1=C(/C=C/C(C)=C/C=C/C(C)=C/C(=O)Nc2ccc(O)cc2)C(C)(C)CCC1 |  | inactive |
| CCN(CC)CCNC(=O)c1cc(S(C)(=O)=O)ccc1OC | 0.0008% [at 53 µM] (inactive) |  |
| CCCCCCOC(C)=O |  | inactive |
| O=c1cc[nH]c(=S)[nH]1 |  | inactive |

— PubChem BioAssay (Tox21)
